Measurements as given in PubChem BioAssay AID1159580 (chemical genetic matrix, 2015).
Where “and” joins values, the source holds several entries; their conditions need not be identical. Identical values can stand only once. The whole screen tested about 5,500 compounds, of which about 2,000 (36%) were called active. Inconclusive results (about 18%) are left out. Rule as the data show it: active = normalized growth mostly below about 0.91 (no sharp cut-off); inconclusive = no clear call, values can overlap the other calls; inactive = mostly above about 0.92. Some of the results follow.

Assay: chemical genetic growth profiling, strain panel (AID 1159580);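 also: tested at 20 µM; growth read once vehicle control cultures reached saturation at 30 °C; 1 = growth at the plate median or of vehicle wells; lower values mean less growth of the strain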
Conditions: growth OD

Measured: normalized growth

OCCN1CCN(CCCN2c3ccccc3Sc3ccc(Cl)cc32)CC1
inactive: S. cerevisiae deletion strains, locus YJR075W, strain HOC1, stronger effect = lower value 1 | S. cerevisiae deletion strains, locus YKL009W, strain mrt4, stronger effect = lower value 0.982 | S. cerevisiae deletion strains, locus YKL068W, stronger effect = lower value 0.999 | S. cerevisiae deletion strains, locus YKL085W, strain MDH1 (second series), stronger effect = lower value 1 | S. cerevisiae deletion strains, locus YKL085W, strain MDH1, stronger effect = lower value 1 | S. cerevisiae deletion strains, locus YKL160W, strain elf1, stronger effect = lower value 0.996 | S. cerevisiae deletion strains, locus YKL190W, strain CNB1, stronger effect = lower value 1.01 | S. cerevisiae deletion strains, locus YKR001C, strain vps1, stronger effect = lower value 1.03 | S. cerevisiae deletion strains, locus YKR026C, strain gcn3, stronger effect = lower value 1 | S. cerevisiae deletion strains, locus YKR091W, strain srl3, stronger effect = lower value 1 | S. cerevisiae deletion strains, locus YLL001W, strain dnm1, stronger effect = lower value 1.01 | S. cerevisiae deletion strains, locus YLL026W, stronger effect = lower value 0.999 | S. cerevisiae deletion strains, locus YLL041C, strain sdh2, stronger effect = lower value 1 | S. cerevisiae deletion strains, locus YLR027C, strain aat2, stronger effect = lower value 1 | S. cerevisiae deletion strains, locus YLR039C, strain RIC1, stronger effect = lower value 1.24 | S. cerevisiae deletion strains, locus YLR058C, strain SHM2, stronger effect = lower value 1.01 | S. cerevisiae deletion strains, locus YLR102C, strain apc9, stronger effect = lower value 0.991 | S. cerevisiae deletion strains, locus YLR113W, strain HOG1, stronger effect = lower value 0.98 | S. cerevisiae deletion strains, locus YLR221C, strain rsa3, stronger effect = lower value 1 | S. cerevisiae deletion strains, locus YLR258W, strain gsy2, stronger effect = lower value 1 | S. cerevisiae deletion strains, locus YLR262C, strain YPT6 (second series), stronger effect = lower value 1.06 | S. cerevisiae deletion strains, locus YLR262C, strain YPT6, stronger effect = lower value 1.32 | S. cerevisiae deletion strains, locus YLR268W, strain sec22, stronger effect = lower value 0.935 | S. cerevisiae deletion strains, locus YLR320W, strain mms22, stronger effect = lower value 0.964 | S. cerevisiae deletion strains, locus YLR330W, strain CHS5, stronger effect = lower value 1.01 | S. cerevisiae deletion strains, locus YLR342W, strain FKS1 (second series), stronger effect = lower value 0.958 | S. cerevisiae deletion strains, locus YLR342W, strain FKS1, stronger effect = lower value 0.994 | S. cerevisiae deletion strains, locus YLR357W, strain rsc2, stronger effect = lower value 0.983 | S. cerevisiae deletion strains, locus YLR370C, strain arc18, stronger effect = lower value 1 | S. cerevisiae deletion strains, locus YLR371W, strain rom2, stronger effect = lower value 0.992 | S. cerevisiae deletion strains, locus YLR384C, strain iki3, stronger effect = lower value 1 | S. cerevisiae deletion strains, locus YLR418C, strain cdc73, stronger effect = lower value 0.894 | S. cerevisiae deletion strains, locus YML016C, strain PPZ1, stronger effect = lower value 1.02 | S. cerevisiae deletion strains, locus YML032C, strain rad52, stronger effect = lower value 0.961 | S. cerevisiae deletion strains, locus YML120C, strain ndi1, stronger effect = lower value 1 | S. cerevisiae deletion strains, locus YML124C, strain tub3, stronger effect = lower value 0.991 | S. cerevisiae deletion strains, locus YMR058W, strain fet3, stronger effect = lower value 0.995 | S. cerevisiae deletion strains, locus YMR078C, strain ctf18, stronger effect = lower value 0.986 | S. cerevisiae deletion strains, locus YMR125W, strain sto1, stronger effect = lower value 1.01 | S. cerevisiae deletion strains, locus YMR129W, stronger effect = lower value 1 | S. cerevisiae deletion strains, locus YMR205C, strain PFK2, stronger effect = lower value 0.977 | S. cerevisiae deletion strains, locus YMR223W, strain ubp8, stronger effect = lower value 0.984 | S. cerevisiae deletion strains, locus YMR231W, strain pep5, stronger effect = lower value 1 | S. cerevisiae deletion strains, locus YMR263W, strain SAP30, stronger effect = lower value 1 | S. cerevisiae deletion strains, locus YMR307W, strain GAS1, stronger effect = lower value 1.1 | S. cerevisiae deletion strains, locus YNL067W, strain RPL9B, stronger effect = lower value 0.989 | S. cerevisiae deletion strains, locus YNL071W, strain lat1, stronger effect = lower value 1.01 | S. cerevisiae deletion strains, locus YNL128W, strain TEP1, stronger effect = lower value 1 | S. cerevisiae deletion strains, locus YNL153C, strain GIM3, stronger effect = lower value 0.983 and 0.891 | S. cerevisiae deletion strains, locus YNL175C, strain NOP13, stronger effect = lower value 1.03 | S. cerevisiae deletion strains, locus YNL183C, strain NPR1, stronger effect = lower value 0.947 | S. cerevisiae deletion strains, locus YNL197C, strain WHI3, stronger effect = lower value 1.02 | S. cerevisiae deletion strains, locus YNL209W, strain ssb2, stronger effect = lower value 0.997 | S. cerevisiae deletion strains, locus YNL224C, strain SQS1, stronger effect = lower value 1.02 | S. cerevisiae deletion strains, locus YNL233W, strain BNI4, stronger effect = lower value 0.986 | S. cerevisiae deletion strains, locus YNL248C, strain rpa49, stronger effect = lower value 0.998 | S. cerevisiae deletion strains, locus YNL250W, strain rad50, stronger effect = lower value 0.985 | S. cerevisiae deletion strains, locus YNL271C, strain bni1, stronger effect = lower value 0.996 | S. cerevisiae deletion strains, locus YNL298W, strain CLA4, stronger effect = lower value 0.976 | S. cerevisiae deletion strains, locus YNL307C, strain MCK1, stronger effect = lower value 0.973 | S. cerevisiae deletion strains, locus YNL322C, strain KRE1 (second series), stronger effect = lower value 1 | S. cerevisiae deletion strains, locus YNL322C, strain KRE1, stronger effect = lower value 1.01 | S. cerevisiae deletion strains, locus YNR049C, strain mso1, stronger effect = lower value 1.01 | S. cerevisiae deletion strains, locus YNR052C, strain pop2, stronger effect = lower value 1 | S. cerevisiae deletion strains, locus YOL006C, strain TOP1, stronger effect = lower value 1.01 | S. cerevisiae deletion strains, locus YOL012C, strain htz1 0.889 | S. cerevisiae deletion strains, locus YOL147C, strain pex11, stronger effect = lower value 0.992 | S. cerevisiae deletion strains, locus YOR001W, strain rrp6, stronger effect = lower value 0.976 | S. cerevisiae deletion strains, locus YOR061W, strain CKA2, stronger effect = lower value 1.02 | S. cerevisiae deletion strains, locus YOR069W, strain VPS5, stronger effect = lower value 1.01 | S. cerevisiae deletion strains, locus YOR070C, strain gyp1, stronger effect = lower value 0.994 | S. cerevisiae deletion strains, locus YOR080W, strain dia2, stronger effect = lower value 1 | S. cerevisiae deletion strains, locus YOR083W, strain WHI5 (second series), stronger effect = lower value 0.973 | S. cerevisiae deletion strains, locus YOR083W, strain WHI5, stronger effect = lower value 0.991 | S. cerevisiae deletion strains, locus YOR106W, strain vam3, stronger effect = lower value 0.962 | S. cerevisiae deletion strains, locus YOR136W, strain idh2, stronger effect = lower value 0.998 | S. cerevisiae deletion strains, locus YOR144C, strain elg1, stronger effect = lower value 1 | S. cerevisiae deletion strains, locus YOR184W, strain ser1, stronger effect = lower value 0.985 | S. cerevisiae deletion strains, locus YOR231W, strain MKK1, stronger effect = lower value 0.997 | S. cerevisiae deletion strains, locus YOR265W, strain rbl2, stronger effect = lower value 0.998 | S. cerevisiae deletion strains, locus YOR270C, strain vph1, stronger effect = lower value 1.04 | S. cerevisiae deletion strains, locus YOR290C, strain snf2, stronger effect = lower value 0.968 | S. cerevisiae deletion strains, locus YOR316C, strain cot1, stronger effect = lower value 0.994 | S. cerevisiae deletion strains, locus YPL051W, strain arl3, stronger effect = lower value 0.975 | S. cerevisiae deletion strains, locus YPL055C, strain LGE1, stronger effect = lower value 0.99 | S. cerevisiae deletion strains, locus YPL078C, strain atp4, stronger effect = lower value 1 | S. cerevisiae deletion strains, locus YPL106C, strain sse1, stronger effect = lower value 1.03 | S. cerevisiae deletion strains, locus YPL240C, strain hsp82, stronger effect = lower value 0.995 | S. cerevisiae deletion strains, locus YPL241C, strain CIN2, stronger effect = lower value 1.02 | S. cerevisiae deletion strains, locus YPL256C, strain CLN2, stronger effect = lower value 1.01 | S. cerevisiae deletion strains, locus YPR119W, strain clb2, stronger effect = lower value 0.991 | S. cerevisiae deletion strains, locus YPR141C, strain kar3, stronger effect = lower value 0.996 | S. cerevisiae deletion strains, locus YPR163C, strain tif3, stronger effect = lower value 0.987 | S. cerevisiae deletion strains, locus YPR167C, strain met16, stronger effect = lower value 1 | S. cerevisiae deletion strains, strain wtn01, stronger effect = lower value 0.951 | S. cerevisiae strains, strain wild type, stronger effect = lower value 1.01
